These results are taken from PubChem BioAssay (Tox21).

Records with an inconclusive call do not appear. Some structures have more than one record in an assay (separate samples or runs), and their calls can disagree. Activity calls are given as the source filed them. Unless noted, calls come from the whole dose curve; as a rule, active = well fitted curve in the direction sought with a large enough effect in the repeat runs; inconclusive = weak or mixed curves; inactive = no such curve, though single readings can be large; an effect the other way counts as inactive or inconclusive.

Assay [1] can be described thus: qHTS assay to identify small molecule phospholipidosis (PLD) inducers (AID 1259344; active = well fitted curve in the direction sought with a large enough effect; an effect the other way counts as inactive or inconclusive). In short, it runs like this: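 After 4 h attachment on collagen I, HepG2 cells were dosed with compound alongside LipidTOX Red, kept 24 h at 37 C, fixed, and imaged for lamellar phospholipid pits.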
Background: qHTS replaces the single test concentration by a dilution series.

Assay [2] is described as follows: qHTS assay to identify small molecule HDAC inhibitors (AID 1259364).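 Note: wild-type HCT-116 cells with endogenous class I/II HDAC activity; top concentration of the series differs between compounds; nearly all actives have a fitted effect of over 45% in size.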 In short, it runs like this:
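HCT-116 wt cells, 1,500/well, overnight attach. Compounds (DMSO) 2 h, 37 °C. HDAC-Glo I/II, 30 min RT. Luminescence.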

A short description of assay [3]: qHTS assay to identify small molecule HDAC inhibitors - cell viability counter screen (AID 1259365). Note: series mostly up to about 92 µM; nearly all actives have a fitted effect of over 50% in size. In short, it runs like this: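 To flag cytotoxic hits, 1,500 wild-type HCT-116 cells per well, plated the day before, receive test compounds for 2hr at 37 C before CellTiter-Glo reagent and a luminescence read.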
A short description of assay [4]: qHTS assay to identify small molecule agonists of the sonic hedgehog signaling (Shh) pathway - cell viability counter screen (AID 1259366). Note: nearly all actives have a fitted effect of over 50% in size. Put shortly:
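Fluorescence from CellTiter-Fluor reports live cells in this counter screen. NIH/3T3-derived Gli1-Luc reporter cells receive test compounds for 24hr at 37C; reagent goes in at 23hr.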

A short description of assay [5]: qHTS assay to identify small molecule antagonists of the sonic hedgehog signaling (Shh) pathway - cell viability counter screen (AID 1259367). Note: nearly all actives have a fitted effect of over 55% in size. Put shortly: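 Conditioned medium drove Shh signaling in 3T3 Gli1-Luc cells exposed to compounds at 37C and 5% CO2. Viability was determined from CellTiter-Fluor fluorescence, with reagent incubated 1 hr after 23 hr of treatment.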

Assay [6] is described as follows: qHTS assay to identify small molecule agonists of the sonic hedgehog signaling (Shh) pathway (AID 1259368; calls by dose curve;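 note: NIH/3T3-derived 3T3Gli1-Luc cells carrying a stable Gli1-driven firefly luciferase reporter; series mostly up to about 92 µM; nearly all actives have a fitted effect of over 15% in size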). Put shortly:
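Following a 24 hr incubation with DMSO-dissolved compounds at 37 C, 5% CO2, Gli1-Luc NIH/3T3-derived cells received luciferase reagent for 30 min at room temperature prior to luminescence measurement.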

Assay [7] is described as follows: qHTS assay to identify small molecule antagonists of the sonic hedgehog signaling (Shh) pathway (AID 1259369; calls by dose curve; note: nearly all actives have a fitted effect of over 45% in size). In short, it runs like this: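 Read-out is luminescence from a firefly luciferase gene controlled by the Gli1 response element, in 3T3Gli1-Luc cells pre-incubated 4hr then exposed to compounds and conditioned medium for 24hr.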
In assay [8] the target is Estrogen receptor beta (Homo sapiens) (UniProt Q92731). The assay is described as follows: qHTS assay to identify small molecule agonists of the estrogen receptor beta (ER-beta) signaling pathway (AID 1259377; active = well fitted activation curve with a large enough effect in the signal ratio in the repeat runs, not every such curve was filed as active; the % refers to the signal ratio). In short, it runs like this:
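Screening used GripTite ER-beta-UAS-bla cells held in 2% charcoal-stripped FBS medium. After overnight (16 hr) compound incubation at 37C, beta-lactamase activity was detected with a FRET substrate by fluorescence.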

A short description of assay [9]: qHTS assay to identify small molecule agonists of the androgen receptor (AR) signaling pathway in the presence of an antagonist - cell viability counter screen (AID 1259379).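 Note: MDA-kb2 human breast cancer cells carrying an MMTV luciferase reporter; series mostly up to about 92 µM; nearly all actives have a fitted effect of over 25% in size.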 Put shortly: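 Each compound was tested at 15 concentrations on MDA-kb2 cells in the presence of 3.0uM nilutamide. Viability was measured by CellTiter-Fluor fluorescence after a 16 hr incubation at 37C in a CO2-free atmosphere.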

Assay [10] can be described thus: qHTS assay to identify small molecule agonists of the estrogen receptor beta (ER-beta) signaling pathway - cell viability counter screen (AID 1259380). Note: nearly all actives have a fitted effect of over 30% in size. In short, it runs like this: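 Compounds dissolved in DMSO were pin-transferred onto ER-beta-UAS-bla HEK293T cells that had settled 6 hr, and exposure ran 16 hr at 37C. Following the reporter read, CellTiter-Glo luminescence after 30 min at room temperature indicated cytotoxicity.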

Assay [11] in a line: qHTS assay to identify small molecule antagonists of the estrogen receptor beta (ER-beta) signaling pathway - cell viability counter screen (AID 1259382). Note: series mostly up to about 92 µM; nearly all actives have a fitted effect of over 55% in size. In short, it runs like this:
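CellTiter-Glo ATP luminescence measured after the LiveBLAzer read in the same wells; ER-beta-UAS-bla HEK293T cells, 16 hr compound treatment with 1nM 17-beta-estradiol agonist at 37C, 5% CO2.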

In assay [12] the target is Estrogen receptor (Homo sapiens) (UniProt P03372). The assay is described as follows: qHTS assay to identify small molecule agonists of the estrogen receptor alpha (ER-alpha) signaling pathway in the presence of an antagonist (AID 1259383; calls by dose curve; note: top concentration of the series differs between compounds; nearly all actives have a fitted effect of over 15% in size). In short, it runs like this: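 Luminescent ERE-luciferase reporter, VM7Luc4E2 cells (endogenous ER-alpha); 10.0nM ICI-182,780 final; 15-point compound titration; 22hr at 37C; ONE-Glo, 30min RT.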

Assay [13] in a line: qHTS assay to identify small molecule agonists or antagonists of the thyroid stimulating hormone receptor (TSHR) signaling pathway - wild type cell line counter screen (AID 1259384; calls by dose curve). Put shortly:
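Wild-type HEK293 cells were plated 18 h at 37 C/5% CO2, pin-dosed with compound plus Ro20-1724 medium, held 30 min at room temperature, then given cAMP-d2 and anti-cAMP-cryptate; fluorescence was read after 1 h. Fifteen concentrations, triplicate.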

A short description of assay [14]: qHTS assay to identify small molecule agonists of the estrogen receptor alpha (ER-alpha) signaling pathway in the presence of an antagonist - cell viability counter screen (AID 1259386).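 Note: series mostly up to about 92 µM; cells exposed to compounds for 22 h at 37 °C before the viability read; nearly all actives have a fitted effect of over 30% in size.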 Put shortly: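 Using estrogen-depleted VM7Luc4E2 cells, the 15-concentration compound series was applied together with 10.0nM ICI-182,780 and incubated 22hr at 37C/5% CO2. Cell viability was then scored by CellTiter-Fluor.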

The target of assay [15] is Progesterone receptor (Homo sapiens) (UniProt P06401). In words: qHTS assay to identify small molecule agonists of the progesterone receptor (PR) signaling pathway (AID 1346784; calls by dose curve; note: nearly all actives have a fitted effect of over 30% in size; note: potency is the fitted concentration of half-maximal effect). In short, it runs like this: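 Seed PR-UAS-bla HEK 293T cells (2% charcoal-stripped FBS), incubate 6 hr at 37C; add compounds in DMSO, 16 hr at 37C; add LiveBLAzer B/G substrate, 2 hr RT; read fluorescence intensity.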

Assay [16] has the same target. The assay is described as follows: qHTS assay to identify small molecule antagonists of the progesterone receptor (PR) signaling pathway (AID 1346795; active = well fitted inhibition curve with a large enough effect in the signal ratio in the repeat runs, not every such curve was filed as active; the % refers to the signal ratio). Put shortly:
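Screening used a GripTite HEK293T line with PR-responsive UAS-beta-lactamase. Cells were challenged with compound in the presence of 1 nM R5020 final for 16 hr at 37C; B/G FRET substrate, 2 hr room temperature, fluorescence.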

Assay [17] has as its target Estrogen receptor (Homo sapiens) (UniProt P03372). The assay is described as follows: qHTS assay to identify small molecule antagonists of the estrogen receptor alpha (ER-alpha) signaling pathway using the BG1 cell line in the presence of 0.1 nM 17-beta-estradiol (AID 1259244). Note: nearly all actives have a fitted effect of over 50% in size. Put shortly:
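Luciferase signal from VM7Luc4E2 ERE-reporter cells, co-dosed with test compound and 0.1 nM final 17beta-estradiol for 22 h, read with ONE-Glo.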

For assay [18], the target named is Estrogen receptor beta (Homo sapiens) (UniProt Q92731). The assay is described as follows: qHTS assay to identify small molecule antagonists of the estrogen receptor beta (ER-beta) signaling pathway (AID 1259378; active = well fitted inhibition curve with a large enough effect in the signal ratio in the repeat runs, not every such curve was filed as active; the % refers to the signal ratio). In short, it runs like this:
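ER-beta-UAS-bla HEK293T (GripTite) cells in 2% charcoal-stripped FBS medium were preincubated 6 hr at 37C, dosed with compound, then stimulated with 1 nM E2 (final) for 16 hr; beta-lactamase reporter read by B/G FRET fluorescence after 2 hr substrate loading.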

In assay [19] the target is Thyrotropin receptor (Homo sapiens) (UniProt P16473). The assay is described as follows: qHTS assay to identify small molecule antagonists of the thyroid stimulating hormone receptor (TSHR) signaling pathway (AID 1259385; calls by dose curve; note: nearly all actives have a fitted effect of over 20% in size). In short, it runs like this:
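TSHR-HEK293 cells were plated and held 18 h at 37C/5% CO2, then given compound plus Ro20-1724 and stimulated with TSH at 1.5 ng/mL final. After 30 min at room temperature, cAMP was detected with cAMP-d2/anti-cAMP-cryptate (1 h) by fluorescence.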

Chain of Thyrotropin receptor (Homo sapiens) (P16473 whole entry, looked up): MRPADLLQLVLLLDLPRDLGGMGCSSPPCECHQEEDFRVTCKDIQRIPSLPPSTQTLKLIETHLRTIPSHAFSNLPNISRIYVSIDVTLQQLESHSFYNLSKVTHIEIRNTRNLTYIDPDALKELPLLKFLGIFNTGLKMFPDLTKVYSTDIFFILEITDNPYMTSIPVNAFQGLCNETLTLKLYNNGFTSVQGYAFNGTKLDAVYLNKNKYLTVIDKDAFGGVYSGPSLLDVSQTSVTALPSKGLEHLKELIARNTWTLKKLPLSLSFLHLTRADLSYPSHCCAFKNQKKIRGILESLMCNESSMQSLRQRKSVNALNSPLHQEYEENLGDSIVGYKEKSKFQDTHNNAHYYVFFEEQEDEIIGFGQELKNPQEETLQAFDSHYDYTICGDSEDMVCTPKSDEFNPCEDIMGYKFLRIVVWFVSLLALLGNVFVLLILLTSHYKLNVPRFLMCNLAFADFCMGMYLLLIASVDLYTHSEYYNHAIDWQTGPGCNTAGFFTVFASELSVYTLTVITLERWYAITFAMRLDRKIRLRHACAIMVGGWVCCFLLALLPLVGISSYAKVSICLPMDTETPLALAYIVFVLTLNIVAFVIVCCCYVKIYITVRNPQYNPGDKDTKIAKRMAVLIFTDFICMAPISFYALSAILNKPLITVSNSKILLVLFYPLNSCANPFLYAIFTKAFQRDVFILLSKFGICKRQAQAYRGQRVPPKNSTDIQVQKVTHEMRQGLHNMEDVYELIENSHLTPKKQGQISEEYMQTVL
Chain of Estrogen receptor (Homo sapiens) (P03372 whole entry, looked up): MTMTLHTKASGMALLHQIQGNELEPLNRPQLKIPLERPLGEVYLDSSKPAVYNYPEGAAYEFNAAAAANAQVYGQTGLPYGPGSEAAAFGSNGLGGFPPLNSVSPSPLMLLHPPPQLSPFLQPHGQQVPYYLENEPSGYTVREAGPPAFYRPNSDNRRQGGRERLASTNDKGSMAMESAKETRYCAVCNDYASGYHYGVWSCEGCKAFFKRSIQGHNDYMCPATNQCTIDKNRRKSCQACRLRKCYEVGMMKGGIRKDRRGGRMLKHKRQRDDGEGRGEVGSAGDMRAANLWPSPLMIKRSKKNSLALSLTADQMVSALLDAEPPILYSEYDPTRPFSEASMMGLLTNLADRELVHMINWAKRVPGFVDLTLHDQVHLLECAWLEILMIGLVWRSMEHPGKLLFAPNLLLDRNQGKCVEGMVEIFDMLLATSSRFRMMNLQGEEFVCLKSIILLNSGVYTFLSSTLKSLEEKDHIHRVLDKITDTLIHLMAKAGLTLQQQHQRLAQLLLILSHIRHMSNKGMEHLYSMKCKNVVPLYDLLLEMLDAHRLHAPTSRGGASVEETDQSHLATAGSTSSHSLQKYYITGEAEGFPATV
Chain of Progesterone receptor (Homo sapiens) (P06401 whole entry, looked up): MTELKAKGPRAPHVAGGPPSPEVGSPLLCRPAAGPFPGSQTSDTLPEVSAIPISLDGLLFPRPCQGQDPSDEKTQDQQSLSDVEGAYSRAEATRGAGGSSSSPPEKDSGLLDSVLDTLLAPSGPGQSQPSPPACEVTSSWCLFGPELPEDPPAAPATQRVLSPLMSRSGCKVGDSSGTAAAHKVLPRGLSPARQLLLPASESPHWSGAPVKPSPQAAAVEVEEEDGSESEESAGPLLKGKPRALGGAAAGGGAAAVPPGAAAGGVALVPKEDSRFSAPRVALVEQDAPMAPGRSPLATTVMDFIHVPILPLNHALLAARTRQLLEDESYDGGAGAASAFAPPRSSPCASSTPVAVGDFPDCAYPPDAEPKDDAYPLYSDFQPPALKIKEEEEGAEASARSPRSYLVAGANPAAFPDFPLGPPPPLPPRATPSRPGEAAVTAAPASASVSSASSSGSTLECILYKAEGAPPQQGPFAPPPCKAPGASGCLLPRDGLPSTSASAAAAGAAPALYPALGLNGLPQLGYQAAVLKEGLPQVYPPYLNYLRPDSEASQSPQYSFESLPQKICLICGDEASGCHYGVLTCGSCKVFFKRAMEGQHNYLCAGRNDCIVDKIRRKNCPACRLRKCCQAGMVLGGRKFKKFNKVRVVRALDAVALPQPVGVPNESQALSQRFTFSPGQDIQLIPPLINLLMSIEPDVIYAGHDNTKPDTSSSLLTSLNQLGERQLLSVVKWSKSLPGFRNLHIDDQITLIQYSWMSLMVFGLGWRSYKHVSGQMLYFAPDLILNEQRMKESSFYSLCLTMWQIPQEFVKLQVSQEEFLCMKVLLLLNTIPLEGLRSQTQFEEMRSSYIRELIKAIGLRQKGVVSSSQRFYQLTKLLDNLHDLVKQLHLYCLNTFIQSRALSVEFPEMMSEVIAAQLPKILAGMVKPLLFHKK
Chain of Estrogen receptor beta (Homo sapiens) (Q92731 whole entry, looked up): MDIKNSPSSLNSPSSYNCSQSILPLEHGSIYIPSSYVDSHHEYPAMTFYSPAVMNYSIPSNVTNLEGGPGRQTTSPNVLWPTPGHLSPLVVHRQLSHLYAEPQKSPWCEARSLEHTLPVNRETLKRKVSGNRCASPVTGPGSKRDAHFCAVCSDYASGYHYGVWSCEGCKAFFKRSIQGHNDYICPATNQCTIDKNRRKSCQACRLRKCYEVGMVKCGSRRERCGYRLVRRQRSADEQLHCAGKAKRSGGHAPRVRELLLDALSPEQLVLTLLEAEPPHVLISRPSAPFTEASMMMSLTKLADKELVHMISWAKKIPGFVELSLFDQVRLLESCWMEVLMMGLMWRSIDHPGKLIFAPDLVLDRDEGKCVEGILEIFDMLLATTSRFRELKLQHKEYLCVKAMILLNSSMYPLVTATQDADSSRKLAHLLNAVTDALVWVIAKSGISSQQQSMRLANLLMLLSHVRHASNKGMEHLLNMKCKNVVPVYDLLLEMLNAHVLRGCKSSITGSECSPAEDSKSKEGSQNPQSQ

For the compound `CC(=O)OCC(=O)[C@@]12N=C(C)O[C@@H]1C[C@H]1[C@@H]3CCC4=CC(=O)C=C[C@]4(C)[C@H]3[C@@H](O)C[C@@]12C`, the result in [1], in [3], in [6] and in assay [13] was inactive. The Potency result in assay [2], in assay [4], in assay [5], in assay [7], in [8] and in [9] was “inactive” in each case. Moreover, the Potency result in [10], in assay [11], in assay [12], in assay [14] and in assay [16] was “inactive” throughout. Also, the Potency in assay [15] is 686 nM (active).

Regarding `c1c[nH]cn1`, the Potency result in [17], in assay [2], in assay [4], in assay [5], in assay [7] and in assay [8] was “inactive” in each case. The Potency result in [18], in [9], in [10], in assay [11], in assay [12] and in [14] was “inactive” each time. Also, the Potency entry in assay [15] was “inactive”. The compound was classed as inactive in assay [3] and in assay [6].

`O=c1[nH]c(=O)n([C@H]2C[C@H](O)[C@@H](CO)O2)cc1Br`: the compound was classed as inactive in [1], in [3], in assay [6] and in assay [13]. For the same compound, the Potency result in assay [2], in assay [4], in assay [5], in assay [7], in assay [8] and in assay [9] was “inactive” in each case. Also, the Potency entry in assay [10], in assay [11], in assay [12], in assay [19], in assay [14] and in assay [15] was “inactive” in each case. Also, in assay [16], the Potency result was “inactive”.

On to `Cc1cc(C)c(C)cc1C`, for which the Potency result in assay [17], in assay [2], in assay [4], in assay [5], in assay [7] and in [9] was “inactive” throughout. For the same compound, the Potency result in assay [10], in assay [11], in [12], in [14], in assay [15] and in assay [16] was “inactive” each time. Also, the result in assay [3], in [6] and in [13] was inactive.

On to `O=C(O)c1cc(=O)c2c(OCC(O)COc3cccc4oc(C(=O)O)cc(=O)c34)cccc2o1`, for which the outcome in [1], in [3], in assay [6] and in assay [13] was inactive. The Potency entry in assay [2], in [4], in assay [5], in [7], in [8] and in assay [18] was “inactive” each time. Further, the Potency entry in assay [9], in assay [10], in [11], in assay [12], in assay [19] and in assay [14] was “inactive” throughout. Moreover, the Potency result in [15] and in [16] was “inactive” in each case.

As to `COc1cc(Cc2cnc(N)nc2N)cc(OC)c1OC`, the Potency entry in assay [17], in assay [2], in [4], in assay [5], in assay [7] and in assay [8] was “inactive” throughout. Also, the Potency entry in assay [9], in assay [10], in assay [11], in assay [12], in [19] and in assay [14] was “inactive” throughout. The Potency result in [16] was “inactive”. The call in [1], in [3], in assay [6] and in assay [13] was inactive. Further, the Potency in [15] was 5.43 µM (active) and inactive.

For the compound `O=C(Oc1ccccc1)c1ccccc1`, the Potency entry in assay [2], in [4], in assay [5], in assay [7], in assay [8] and in assay [9] was “inactive” each time. Besides, the Potency entry in assay [10], in assay [11], in assay [19], in assay [14] and in assay [15] was “inactive” throughout. The result in assay [3], in assay [6] and in [13] was inactive.

`CC1=CC(=O)NS(=O)(=O)O1`: the call in assay [1], in assay [3], in assay [6] and in assay [13] was inactive. Further, the Potency result in assay [2], in assay [4], in assay [5], in assay [7], in assay [8] and in assay [9] was “inactive” throughout. The Potency result in [10], in assay [11], in [19], in [14], in assay [15] and in assay [16] was “inactive” in each case.
